# Legend:
# Experiment in all cases: universal protein binding microarray (PBM); transcription factors of Arabidopsis thaliana; high values mean tight binding
# GST-ANAC092(1-176) = biological target: T1, GST-ANAC092(1-176) (Arabidopsis thaliana, UniProt Q9FKA0 1-176); details: protein: recombinant; tags: GST; chain copies: 2; dsDNA, one strand shown
# T1 sequence: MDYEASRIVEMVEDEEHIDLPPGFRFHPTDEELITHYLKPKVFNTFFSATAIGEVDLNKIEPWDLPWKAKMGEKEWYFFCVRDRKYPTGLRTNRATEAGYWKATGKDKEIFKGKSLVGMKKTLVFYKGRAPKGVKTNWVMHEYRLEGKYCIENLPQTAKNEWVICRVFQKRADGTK
# In short: (§1)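 GST-tagged proteins (NAC-domain, full-length or DNA-binding-domain) were induced in cells, with zinc acetate supplied for zinc-finger proteins, then purified on glutathione–Sepharose 4B. Each was tested in duplicate at 200 to 500 nM final on custom all-10-mer Agilent 4 × 180K arrays rendered double-stranded by primer extension. The binding value is the normalised enrichment score (E-score) across gapped and ungapped 8-mers.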
# GST-ANAC019 NAC domain = biological target: T2, GST-ANAC019 NAC domain (Arabidopsis thaliana, UniProt Q9C932 14-162); details: protein: recombinant; tags: GST; chain copies: 2; dsDNA, one strand shown
# T2 sequence: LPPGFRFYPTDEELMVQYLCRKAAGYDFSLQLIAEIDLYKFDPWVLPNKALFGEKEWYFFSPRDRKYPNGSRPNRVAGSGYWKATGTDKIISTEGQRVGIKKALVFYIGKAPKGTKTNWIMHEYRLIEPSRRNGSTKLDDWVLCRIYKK
# In short: as §1
# GST-ANAC055(1-171) = biological target: T3, GST-ANAC055(1-171) (Arabidopsis thaliana, UniProt Q9LDY8 1-171); details: protein: recombinant; tags: GST; chain copies: 2; dsDNA, one strand shown
# T3 sequence: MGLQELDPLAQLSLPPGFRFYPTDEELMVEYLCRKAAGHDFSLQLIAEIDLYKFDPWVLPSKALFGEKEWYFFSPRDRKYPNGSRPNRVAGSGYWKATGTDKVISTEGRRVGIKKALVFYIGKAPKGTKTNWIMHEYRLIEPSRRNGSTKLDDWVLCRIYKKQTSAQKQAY
# In short: as §1
# GST-ATAF1 NAC domain = biological target: T4, GST-ATAF1 NAC domain (Arabidopsis thaliana, UniProt Q39013 7-158); details: protein: recombinant; tags: GST; chain copies: 2; dsDNA, one strand shown
# T4 sequence: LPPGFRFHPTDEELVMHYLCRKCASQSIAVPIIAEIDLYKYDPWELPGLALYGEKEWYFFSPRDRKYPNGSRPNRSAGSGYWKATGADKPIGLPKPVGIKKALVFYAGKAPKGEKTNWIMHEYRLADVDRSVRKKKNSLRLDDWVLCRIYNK
# In short: as §1
# [1] = biological target: T5, GST-ANAC092(1-285) full length (Arabidopsis thaliana, UniProt Q9FKA0 1-285); details: protein: recombinant; tags: GST; chain copies: 2; dsDNA, one strand shown
# T5 sequence: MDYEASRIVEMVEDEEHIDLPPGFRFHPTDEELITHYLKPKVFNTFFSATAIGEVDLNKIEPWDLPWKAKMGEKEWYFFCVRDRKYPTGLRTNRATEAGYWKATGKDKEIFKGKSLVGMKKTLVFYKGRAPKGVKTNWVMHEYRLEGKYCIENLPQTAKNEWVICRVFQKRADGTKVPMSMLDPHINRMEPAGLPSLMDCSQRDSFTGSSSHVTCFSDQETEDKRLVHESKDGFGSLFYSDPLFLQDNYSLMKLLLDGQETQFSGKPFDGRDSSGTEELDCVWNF
# In short: as §1
# GST-NAP(1-166) = biological target: T6, GST-NAP(1-166) (Arabidopsis thaliana, UniProt O49255 1-166); details: protein: recombinant; tags: GST; chain copies: 2; dsDNA, one strand shown
# T6 sequence: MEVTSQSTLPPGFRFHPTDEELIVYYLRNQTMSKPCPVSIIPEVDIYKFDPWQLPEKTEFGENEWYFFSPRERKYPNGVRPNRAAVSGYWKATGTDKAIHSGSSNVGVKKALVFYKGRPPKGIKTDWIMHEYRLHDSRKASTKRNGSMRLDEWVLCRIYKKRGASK
# In short: as §1
# GST-NST2(1-184) = biological target: T7, GST-NST2(1-184) (Arabidopsis thaliana, UniProt Q9M274 1-184); details: protein: recombinant; tags: GST; chain copies: 2; dsDNA, one strand shown
# T7 sequence: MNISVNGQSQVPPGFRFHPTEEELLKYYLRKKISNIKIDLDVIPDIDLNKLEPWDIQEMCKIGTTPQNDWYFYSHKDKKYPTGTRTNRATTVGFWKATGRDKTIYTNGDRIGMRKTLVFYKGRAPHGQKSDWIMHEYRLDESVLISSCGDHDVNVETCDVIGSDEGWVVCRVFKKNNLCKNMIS
# In short: as §1
# GST-SND1(1-203) = biological target: T8, GST-SND1(1-203) (Arabidopsis thaliana, UniProt Q9LPI7 1-203); details: protein: recombinant; tags: GST; chain copies: 2; dsDNA, one strand shown
# T8 sequence: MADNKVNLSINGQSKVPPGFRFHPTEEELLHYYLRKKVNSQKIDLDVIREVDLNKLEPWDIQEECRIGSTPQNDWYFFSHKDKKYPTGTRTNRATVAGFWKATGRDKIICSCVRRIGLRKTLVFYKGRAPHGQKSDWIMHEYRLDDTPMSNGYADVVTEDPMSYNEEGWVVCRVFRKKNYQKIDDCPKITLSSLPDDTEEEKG
# In short: as §1
# GST-VND3 NAC domain = biological target: T9, GST-VND3 NAC domain (Arabidopsis thaliana, UniProt Q9FH59 12-162); details: protein: recombinant; tags: GST; chain copies: 2; dsDNA, one strand shown
# T9 sequence: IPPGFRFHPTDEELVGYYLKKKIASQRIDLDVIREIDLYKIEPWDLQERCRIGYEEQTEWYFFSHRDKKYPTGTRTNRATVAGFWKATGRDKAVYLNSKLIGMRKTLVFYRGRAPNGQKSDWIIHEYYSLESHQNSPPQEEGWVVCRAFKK
# In short: as §1
# GST-VND7 NAC domain = biological target: T10, GST-VND7 NAC domain (Arabidopsis thaliana, UniProt Q9C8W9 9-158); details: protein: recombinant; tags: GST; chain copies: 2; dsDNA, one strand shown
# T10 sequence: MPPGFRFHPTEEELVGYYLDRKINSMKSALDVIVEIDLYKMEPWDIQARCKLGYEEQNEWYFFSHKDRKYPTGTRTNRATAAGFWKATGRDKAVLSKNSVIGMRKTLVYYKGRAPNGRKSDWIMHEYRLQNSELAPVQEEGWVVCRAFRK
# In short: as §1
# GST-WRKY1(266-371) = GST-WRKY1(266-371) (Arabidopsis thaliana, UniProt Q9SI37 266-371); details: protein: recombinant; tags: GST; dsDNA, one strand shown
# In short: as §1
# GST-NTL6(1-168) = GST-NTL6(1-168) (Arabidopsis thaliana, UniProt Q9SCK6 1-168); details: protein: recombinant; tags: GST; chain copies: 2; dsDNA, one strand shown
# In short: as §1
# GST-NTL8 NAC domain = biological target: T11, GST-NTL8 NAC domain (Arabidopsis thaliana, UniProt Q9XIN7 14-156); details: protein: recombinant; tags: GST; chain copies: 2; dsDNA, one strand shown
# T11 sequence: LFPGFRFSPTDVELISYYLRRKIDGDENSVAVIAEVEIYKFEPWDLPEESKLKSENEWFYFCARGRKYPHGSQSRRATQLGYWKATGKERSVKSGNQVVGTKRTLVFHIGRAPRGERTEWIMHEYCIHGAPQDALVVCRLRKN
# In short: as §1
# GST-NTL6(1-168), sequence (Q9SCK6 1-168): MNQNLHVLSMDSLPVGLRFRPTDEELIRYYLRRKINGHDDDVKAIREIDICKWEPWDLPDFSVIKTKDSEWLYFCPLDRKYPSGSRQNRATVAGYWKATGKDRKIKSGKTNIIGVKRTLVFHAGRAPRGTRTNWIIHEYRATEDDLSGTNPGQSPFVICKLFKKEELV
# GST-WRKY1(266-371), sequence (Q9SI37 266-371): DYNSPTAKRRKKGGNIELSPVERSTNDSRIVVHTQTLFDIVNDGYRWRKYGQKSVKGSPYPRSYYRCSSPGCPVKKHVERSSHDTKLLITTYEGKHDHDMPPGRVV
sequence,measurement,setting,value
GACGCAAC,binding signal,GST-ANAC092(1-176),0.438 E-score
same,binding signal,GST-ANAC019 NAC domain,0.294 E-score
same,binding signal,GST-ANAC055(1-171),0.293 E-score
same,binding signal,GST-ATAF1 NAC domain,0.282 E-score
same,binding signal,[1],0.457 E-score
same,binding signal,GST-NAP(1-166),0.37 E-score
same,binding signal,GST-NST2(1-184),0.295 E-score
same,binding signal,GST-SND1(1-203),0.325 E-score
same,binding signal,GST-VND3 NAC domain,0.295 E-score
same,binding signal,GST-VND7 NAC domain,0.259 E-score
same,binding signal,GST-WRKY1(266-371),0.0608 E-score
AGTCAACA,binding signal,GST-ANAC092(1-176),0.161 E-score
same,binding signal,GST-NTL6(1-168),0.0859 E-score
same,binding signal,GST-ANAC019 NAC domain,0.125 E-score
same,binding signal,GST-ANAC055(1-171),0.0844 E-score
same,binding signal,GST-ATAF1 NAC domain,0.152 E-score
same,binding signal,[1],0.0634 E-score
same,binding signal,GST-NST2(1-184),0.0624 E-score
same,binding signal,GST-NTL8 NAC domain,0.0937 E-score
same,binding signal,GST-SND1(1-203),0.19 E-score
same,binding signal,GST-VND3 NAC domain,0.13 E-score
same,binding signal,GST-VND7 NAC domain,0.0805 E-score
same,binding signal,GST-WRKY1(266-371),0.488 E-score
CTTTCTTC,binding signal,GST-ANAC092(1-176),0.137 E-score
same,binding signal,GST-NTL6(1-168),0.295 E-score
same,binding signal,GST-ATAF1 NAC domain,0.117 E-score
same,binding signal,[1],0.21 E-score
same,binding signal,GST-NAP(1-166),0.0839 E-score
same,binding signal,GST-NST2(1-184),0.0636 E-score
same,binding signal,GST-NTL8 NAC domain,0.41 E-score
same,binding signal,GST-SND1(1-203),0.181 E-score
same,binding signal,GST-VND3 NAC domain,0.074 E-score
same,binding signal,GST-VND7 NAC domain,0.0647 E-score
same,binding signal,GST-WRKY1(266-371),0.156 E-score
ATTACTTC,binding signal,GST-ANAC092(1-176),0.31 E-score
same,binding signal,GST-NTL6(1-168),0.415 E-score
same,binding signal,GST-ANAC019 NAC domain,0.168 E-score
same,binding signal,GST-ANAC055(1-171),0.223 E-score
same,binding signal,GST-ATAF1 NAC domain,0.176 E-score
same,binding signal,[1],0.34 E-score
same,binding signal,GST-NST2(1-184),0.267 E-score
same,binding signal,GST-NTL8 NAC domain,0.406 E-score
same,binding signal,GST-SND1(1-203),0.347 E-score
same,binding signal,GST-VND3 NAC domain,0.208 E-score
same,binding signal,GST-VND7 NAC domain,0.14 E-score
same,binding signal,GST-WRKY1(266-371),0.097 E-score
CGTGGTCA,binding signal,GST-ANAC092(1-176),0.128 E-score
same,binding signal,GST-ANAC019 NAC domain,0.189 E-score
same,binding signal,GST-ANAC055(1-171),0.0851 E-score
same,binding signal,GST-ATAF1 NAC domain,0.0537 E-score
same,binding signal,[1],0.195 E-score
same,binding signal,GST-SND1(1-203),0.0883 E-score
same,binding signal,GST-VND3 NAC domain,0.164 E-score
same,binding signal,GST-VND7 NAC domain,0.128 E-score
same,binding signal,GST-WRKY1(266-371),0.431 E-score
GTCGCGTA,binding signal,GST-ANAC092(1-176),0.307 E-score
same,binding signal,GST-NTL6(1-168),0.0763 E-score
same,binding signal,GST-ATAF1 NAC domain,0.195 E-score
same,binding signal,[1],0.414 E-score
same,binding signal,GST-NAP(1-166),0.171 E-score
same,binding signal,GST-NST2(1-184),0.109 E-score
same,binding signal,GST-SND1(1-203),0.422 E-score
same,binding signal,GST-VND3 NAC domain,0.102 E-score
same,binding signal,GST-VND7 NAC domain,0.233 E-score
same,binding signal,GST-WRKY1(266-371),0.145 E-score
AAGTCTAC,binding signal,GST-ANAC092(1-176),0.0876 E-score
same,binding signal,GST-NTL6(1-168),0.202 E-score
same,binding signal,GST-ANAC055(1-171),0.158 E-score
same,binding signal,GST-ATAF1 NAC domain,0.0826 E-score
same,binding signal,GST-NST2(1-184),0.103 E-score
same,binding signal,GST-SND1(1-203),0.0865 E-score
same,binding signal,GST-VND3 NAC domain,0.0561 E-score
same,binding signal,GST-VND7 NAC domain,0.0651 E-score
same,binding signal,GST-WRKY1(266-371),0.412 E-score
GAAAGGAA,binding signal,GST-ANAC092(1-176),0.21 E-score
same,binding signal,GST-NTL6(1-168),0.32 E-score
same,binding signal,GST-ANAC019 NAC domain,0.134 E-score
same,binding signal,GST-ANAC055(1-171),0.168 E-score
same,binding signal,GST-ATAF1 NAC domain,0.188 E-score
same,binding signal,[1],0.2 E-score
same,binding signal,GST-NST2(1-184),0.228 E-score
same,binding signal,GST-NTL8 NAC domain,0.422 E-score
same,binding signal,GST-SND1(1-203),0.234 E-score
same,binding signal,GST-VND3 NAC domain,0.209 E-score
same,binding signal,GST-VND7 NAC domain,0.231 E-score
same,binding signal,GST-WRKY1(266-371),0.0968 E-score

# From PMC4081100, “A DNA-binding-site landscape and regulatory network analysis for NAC transcription factors in Arabidopsis thaliana”
